Source: PMC5540273 (PLoS ONE, 2017)

Tests used:
Conditions in all cases: concentration: 1 μM, replicates: in singlicate; n = 1
WNK4 = test system: WNK4
YANK1 = test system: T1, YANK1
T1 construct: gene STK32A

YANK2 = test system: T2, YANK2
T2 construct: gene STK32B

YANK3 = test system: T3, YANK3
T3 construct: gene STK32C

YES = test system: T4, YES
T4 construct: gene YES1

YSK1 = test system: T5, YSK1
T5 construct: gene STK25

YSK4 = test system: T6, YSK4
T6 construct: gene MAP3K19

ZAK = test system: ZAK
ZAP70 = test system: ZAP70
p38-alpha = test system: T7, p38-alpha
T7 construct: gene MAPK14
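Also: KINOMEscan kinase panel screen.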

Structure (SMILES)	%Inh (WNK4) [%]	%Inh (YANK1) [%]	%Inh (YANK2) [%]	%Inh (YANK3) [%]	%Inh (YES) [%]	%Inh (YSK1) [%]	%Inh (YSK4) [%]	%Inh (ZAK) [%]	%Inh (ZAP70) [%]	%Inh (p38-alpha) [%]
O=C(Nc1ccccc1F)NC1CCN(c2ccnc(Nc3ccc(F)cc3)n2)C1 (centres unmarked) [GSK1379722]	28	0	6	21	14	2	28	0	0	6
CN1CCC(n2cnc(-c3ccc(F)cc3)c2-c2ccnc(NC3CCNCC3)n2)CC1 [SB-229482]	0	0	2	1	0	0	0	4	0	89
Nc1nc(-c2cccnc2)c(-c2ccnc3ccccc23)s1 [GW684083]	39	20	18	0	18	0	60	78	0	40
CN1c2ccc(-c3ccc(C(=O)NCCO)cc3)cc2-c2[nH]ncc2S1(=O)=O	0	0	0	0	12	13	8	20	0	0
O=C(Nc1ccccc1)Nc1ccc(Oc2ccc3nccn3n2)cc1	0	0	0	0	11	0	0	4	0	0
